The supplement of paper PMC10849652
The full data set covers some 7,900 targets. This sample favours those with a hit. About 0.6% of all pairs of compound and target were hits. Values without a mark were called inactive.

Columns and labels:
Experiment in all cases: log2 fold change, soluble protein after heating vs DMSO (PISA); higher = thermal stabilisation; K562 cells, 10 uM, 30 min; active = over 0.2 and 3.5 SD of the protein, either way, in both replicates (recomputed)
[1] = compound: COC1=CC=C(C=C1)CN2C=CC3=C2C=C(C=C3)C(=O)NO
How it was run: (§1)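 K562 cells at 2×10^6 cells/mL were treated with 10 μM compound for 30 min. Aliquots were heated for 3 min across 48°C-58°C, pooled, and extracted in PBS with 0.5% NP-40 at 4°C; soluble protein was the supernatant after 21,000xg for 90 min. Soluble protein was quantified by TMTpro 16plex LC-MS/MS with channel sums equalised, and reported as log2 fold change in thermal stability against DMSO controls, with values from duplicates.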

filanesib = compound: CON(C)C(=O)N1N=C(c2cc(F)ccc2F)S[C@@]1(CCCN)c1ccccc1 [filanesib]
How it was run: as §1

zotarolimus = compound: CO[C@H]1C[C@@H]2CC[C@@H](C)[C@@](O)(O2)C(=O)C(=O)N2CCCC[C@H]2C(=O)O[C@H]([C@H](C)C[C@@H]2CC[C@H](n3cnnn3)[C@H](OC)C2)CC(=O)[C@H](C)/C=C(\C)[C@@H](O)[C@@H](OC)C(=O)[C@H](C)C[C@H](C)/C=C/C=C/C=C/1C [zotarolimus]
How it was run: as §1

idasanutlin = compound: COc1cc(C(=O)O)ccc1NC(=O)[C@@H]1N[C@@H](CC(C)(C)C)[C@](C#N)(c2ccc(Cl)cc2F)[C@H]1c1cccc(Cl)c1F [idasanutlin]
How it was run: as §1

alisertib = compound: COc1cc(Nc2ncc3c(n2)-c2ccc(Cl)cc2C(c2c(F)cccc2OC)=NC3)ccc1C(=O)O [alisertib]
How it was run: as §1

[2] = compound: COc1cc2nc(-c3cc(F)ccc3O)nc(N[C@@H]3CNC[C@H]3C(C)(C)O)c2cc1OC
How it was run: as §1

gefitinib = compound: COc1cc2ncnc(Nc3ccc(F)c(Cl)c3)c2cc1OCCCN1CCOCC1 [gefitinib]
How it was run: as §1

[3] = compound: COc1cccc2cc(-c3nc([C@H]4CC[C@H](C(=O)O)CC4)n4ncnc(N)c34)[nH]c12
How it was run: as §1

lapatinib = compound: CS(=O)(=O)CCNCc1ccc(-c2ccc3ncnc(Nc4ccc(OCc5cccc(F)c5)c(Cl)c4)c3c2)o1 [lapatinib]
How it was run: as §1

pictilisib = compound: CS(=O)(=O)N1CCN(Cc2cc3nc(-c4cccc5[nH]ncc45)nc(N4CCOCC4)c3s2)CC1 [pictilisib]
How it was run: as §1

[4] = compound: CS(=O)(=O)c1ccc(-c2cnc(N)c(C(=O)Nc3ccccc3)n2)cc1
How it was run: as §1

crizotinib = compound: C[C@@H](Oc1cc(-c2cnn(C3CCNCC3)c2)cnc1N)c1c(Cl)ccc(F)c1Cl [crizotinib]
How it was run: as §1

[5] = compound: C[C@@H]1COCCN1C2=NC(=NC(=C2)C3(CC3)S(=O)(=O)C)C4=C5C=CNC5=CC=C4
How it was run: as §1

[6] = compound: C[C@H](C1=CC=C(C=C1)C(=O)NC2=C3C=CNC3=NC=C2)N
How it was run: as §1

duvelisib = compound: C[C@H](Nc1ncnc2nc[nH]c12)c1cc2cccc(Cl)c2c(=O)n1-c1ccccc1 [duvelisib]
How it was run: as §1

gandotinib = compound: Cc1cc(Nc2cc(CN3CCOCC3)c3nc(C)c(Cc4ccc(Cl)cc4F)n3n2)n[nH]1 [gandotinib]
How it was run: as §1

tozasertib = compound: Cc1cc(Nc2cc(N3CCN(C)CC3)nc(Sc3ccc(NC(=O)C4CC4)cc3)n2)n[nH]1 [tozasertib]
How it was run: as §1

[7] = compound: Cc1cc(SCc2sc(-c3ccc(C(F)(F)F)cc3)nc2C)ccc1OCC(=O)O
How it was run: as §1

doramapimod = compound: Cc1ccc(-n2nc(C(C)(C)C)cc2NC(=O)Nc2ccc(OCCN3CCOCC3)c3ccccc23)cc1 [doramapimod]
How it was run: as §1

ispinesib = compound: Cc1ccc(C(=O)N(CCCN)[C@@H](c2nc3cc(Cl)ccc3c(=O)n2Cc2ccccc2)C(C)C)cc1 [ispinesib]
How it was run: as §1

UniProt Q96PC5, sequence (Q96PC5 whole entry, looked up): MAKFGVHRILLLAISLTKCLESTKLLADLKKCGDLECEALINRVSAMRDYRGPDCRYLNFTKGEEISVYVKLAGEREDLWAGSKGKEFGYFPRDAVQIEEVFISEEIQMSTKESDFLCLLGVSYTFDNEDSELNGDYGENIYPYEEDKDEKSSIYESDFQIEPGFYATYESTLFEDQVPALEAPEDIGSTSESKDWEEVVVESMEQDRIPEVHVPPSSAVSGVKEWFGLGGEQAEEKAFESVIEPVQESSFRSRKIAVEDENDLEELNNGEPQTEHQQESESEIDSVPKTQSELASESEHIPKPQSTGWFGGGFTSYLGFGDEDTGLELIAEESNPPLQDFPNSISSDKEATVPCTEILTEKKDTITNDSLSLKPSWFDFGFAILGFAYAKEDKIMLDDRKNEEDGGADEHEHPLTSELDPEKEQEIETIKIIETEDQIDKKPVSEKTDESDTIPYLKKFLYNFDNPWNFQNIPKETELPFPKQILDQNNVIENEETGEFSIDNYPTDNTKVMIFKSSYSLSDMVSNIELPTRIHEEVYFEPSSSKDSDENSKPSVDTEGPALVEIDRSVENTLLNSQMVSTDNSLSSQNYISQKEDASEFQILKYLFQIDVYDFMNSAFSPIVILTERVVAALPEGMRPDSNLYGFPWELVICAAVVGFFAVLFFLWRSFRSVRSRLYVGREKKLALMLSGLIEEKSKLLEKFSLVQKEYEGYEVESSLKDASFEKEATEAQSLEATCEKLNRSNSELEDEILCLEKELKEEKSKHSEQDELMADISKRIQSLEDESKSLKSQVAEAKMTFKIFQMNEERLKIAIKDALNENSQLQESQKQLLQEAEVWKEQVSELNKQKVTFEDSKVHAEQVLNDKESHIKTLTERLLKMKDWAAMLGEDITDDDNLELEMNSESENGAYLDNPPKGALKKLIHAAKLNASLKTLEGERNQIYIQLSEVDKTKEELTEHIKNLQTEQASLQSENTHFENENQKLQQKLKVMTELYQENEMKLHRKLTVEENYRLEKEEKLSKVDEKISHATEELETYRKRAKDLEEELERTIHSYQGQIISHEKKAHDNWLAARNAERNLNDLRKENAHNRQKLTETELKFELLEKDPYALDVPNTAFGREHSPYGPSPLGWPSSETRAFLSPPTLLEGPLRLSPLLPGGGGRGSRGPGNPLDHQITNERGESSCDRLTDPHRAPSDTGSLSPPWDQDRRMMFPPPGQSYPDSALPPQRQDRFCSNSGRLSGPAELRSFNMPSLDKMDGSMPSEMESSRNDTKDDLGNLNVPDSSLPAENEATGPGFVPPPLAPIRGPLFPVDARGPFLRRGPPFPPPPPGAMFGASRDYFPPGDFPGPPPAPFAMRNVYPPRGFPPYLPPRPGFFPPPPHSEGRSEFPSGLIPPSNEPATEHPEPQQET
UniProt Q8IWA4, sequence (Q8IWA4 whole entry, looked up): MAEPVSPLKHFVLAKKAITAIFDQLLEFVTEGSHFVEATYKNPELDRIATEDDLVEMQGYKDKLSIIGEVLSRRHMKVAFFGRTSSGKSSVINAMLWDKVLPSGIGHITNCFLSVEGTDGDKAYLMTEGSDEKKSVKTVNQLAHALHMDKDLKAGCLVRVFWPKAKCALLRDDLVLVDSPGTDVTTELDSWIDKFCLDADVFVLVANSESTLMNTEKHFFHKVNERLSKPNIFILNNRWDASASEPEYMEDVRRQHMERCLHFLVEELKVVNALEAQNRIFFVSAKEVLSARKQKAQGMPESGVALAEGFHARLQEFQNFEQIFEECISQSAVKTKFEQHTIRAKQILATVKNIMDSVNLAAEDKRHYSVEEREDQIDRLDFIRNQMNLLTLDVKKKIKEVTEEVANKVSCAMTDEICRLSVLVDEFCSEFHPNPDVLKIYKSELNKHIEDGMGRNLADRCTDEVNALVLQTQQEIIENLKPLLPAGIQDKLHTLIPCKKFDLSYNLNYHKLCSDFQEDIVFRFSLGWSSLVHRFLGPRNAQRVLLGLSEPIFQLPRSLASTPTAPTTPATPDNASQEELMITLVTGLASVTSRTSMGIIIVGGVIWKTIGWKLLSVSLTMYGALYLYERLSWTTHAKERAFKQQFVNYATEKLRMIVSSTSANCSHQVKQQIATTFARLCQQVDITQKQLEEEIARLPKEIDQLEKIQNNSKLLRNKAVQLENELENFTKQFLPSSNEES
UniProt O94829, sequence (O94829 whole entry, looked up): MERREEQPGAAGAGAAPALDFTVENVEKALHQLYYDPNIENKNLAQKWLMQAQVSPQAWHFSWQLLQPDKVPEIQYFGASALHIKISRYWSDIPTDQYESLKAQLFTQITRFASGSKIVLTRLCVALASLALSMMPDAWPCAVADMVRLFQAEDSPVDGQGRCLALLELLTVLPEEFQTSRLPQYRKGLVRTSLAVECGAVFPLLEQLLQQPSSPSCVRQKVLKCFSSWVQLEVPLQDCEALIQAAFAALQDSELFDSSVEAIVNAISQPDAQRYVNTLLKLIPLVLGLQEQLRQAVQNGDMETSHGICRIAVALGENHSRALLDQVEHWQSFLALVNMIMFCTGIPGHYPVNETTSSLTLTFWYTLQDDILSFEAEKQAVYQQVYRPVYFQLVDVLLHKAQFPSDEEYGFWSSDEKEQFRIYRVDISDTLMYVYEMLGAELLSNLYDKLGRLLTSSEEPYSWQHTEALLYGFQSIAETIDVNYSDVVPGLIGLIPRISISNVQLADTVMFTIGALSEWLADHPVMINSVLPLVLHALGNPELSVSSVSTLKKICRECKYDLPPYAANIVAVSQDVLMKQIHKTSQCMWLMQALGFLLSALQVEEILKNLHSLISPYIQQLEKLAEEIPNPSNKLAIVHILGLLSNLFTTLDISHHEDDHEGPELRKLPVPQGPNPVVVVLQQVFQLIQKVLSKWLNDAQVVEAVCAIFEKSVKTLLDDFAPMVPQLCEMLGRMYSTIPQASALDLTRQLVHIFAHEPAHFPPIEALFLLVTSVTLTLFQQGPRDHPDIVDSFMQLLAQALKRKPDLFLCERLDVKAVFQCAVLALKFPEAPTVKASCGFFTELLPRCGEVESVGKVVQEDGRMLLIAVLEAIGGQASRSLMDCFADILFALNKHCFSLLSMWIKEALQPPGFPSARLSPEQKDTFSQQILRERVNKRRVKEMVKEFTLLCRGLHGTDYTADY
UniProt Q07820, sequence (Q07820 whole entry, looked up): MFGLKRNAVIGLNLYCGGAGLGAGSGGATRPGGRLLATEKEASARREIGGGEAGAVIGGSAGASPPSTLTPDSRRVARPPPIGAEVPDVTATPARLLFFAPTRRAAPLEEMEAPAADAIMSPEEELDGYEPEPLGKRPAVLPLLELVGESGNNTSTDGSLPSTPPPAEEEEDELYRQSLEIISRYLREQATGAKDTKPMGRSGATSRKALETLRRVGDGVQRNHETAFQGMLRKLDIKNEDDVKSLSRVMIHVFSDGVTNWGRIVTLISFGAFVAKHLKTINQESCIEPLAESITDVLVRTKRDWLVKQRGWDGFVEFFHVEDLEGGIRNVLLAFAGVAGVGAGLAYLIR
UniProt O43318, sequence (O43318 whole entry, looked up): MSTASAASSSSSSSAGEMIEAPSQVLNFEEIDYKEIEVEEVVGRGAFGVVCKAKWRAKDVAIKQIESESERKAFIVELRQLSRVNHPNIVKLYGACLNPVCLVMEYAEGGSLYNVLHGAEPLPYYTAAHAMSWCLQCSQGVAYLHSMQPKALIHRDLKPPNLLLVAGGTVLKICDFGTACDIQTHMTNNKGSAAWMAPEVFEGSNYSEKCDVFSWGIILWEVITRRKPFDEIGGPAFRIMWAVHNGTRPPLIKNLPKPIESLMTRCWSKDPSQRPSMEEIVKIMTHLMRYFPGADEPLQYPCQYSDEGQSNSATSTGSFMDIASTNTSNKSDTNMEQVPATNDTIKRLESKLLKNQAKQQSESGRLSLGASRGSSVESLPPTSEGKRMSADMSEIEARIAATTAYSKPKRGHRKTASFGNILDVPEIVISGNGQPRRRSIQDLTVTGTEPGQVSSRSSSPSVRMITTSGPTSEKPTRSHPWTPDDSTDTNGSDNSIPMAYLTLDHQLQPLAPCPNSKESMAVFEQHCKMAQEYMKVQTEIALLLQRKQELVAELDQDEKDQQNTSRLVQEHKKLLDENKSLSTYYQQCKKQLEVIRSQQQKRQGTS
UniProt P49137, sequence (P49137 whole entry, looked up): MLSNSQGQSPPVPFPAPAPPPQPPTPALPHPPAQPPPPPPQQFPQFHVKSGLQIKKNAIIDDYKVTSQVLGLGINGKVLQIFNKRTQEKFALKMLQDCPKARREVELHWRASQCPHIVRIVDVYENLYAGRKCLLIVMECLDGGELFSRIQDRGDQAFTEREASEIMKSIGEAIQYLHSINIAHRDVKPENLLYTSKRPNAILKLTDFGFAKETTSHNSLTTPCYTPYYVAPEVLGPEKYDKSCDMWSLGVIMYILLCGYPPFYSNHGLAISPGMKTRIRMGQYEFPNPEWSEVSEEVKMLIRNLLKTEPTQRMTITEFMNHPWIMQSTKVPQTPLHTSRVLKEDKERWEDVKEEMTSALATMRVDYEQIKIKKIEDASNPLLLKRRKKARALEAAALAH
UniProt Q8IWB1, sequence (Q8IWB1 whole entry, looked up): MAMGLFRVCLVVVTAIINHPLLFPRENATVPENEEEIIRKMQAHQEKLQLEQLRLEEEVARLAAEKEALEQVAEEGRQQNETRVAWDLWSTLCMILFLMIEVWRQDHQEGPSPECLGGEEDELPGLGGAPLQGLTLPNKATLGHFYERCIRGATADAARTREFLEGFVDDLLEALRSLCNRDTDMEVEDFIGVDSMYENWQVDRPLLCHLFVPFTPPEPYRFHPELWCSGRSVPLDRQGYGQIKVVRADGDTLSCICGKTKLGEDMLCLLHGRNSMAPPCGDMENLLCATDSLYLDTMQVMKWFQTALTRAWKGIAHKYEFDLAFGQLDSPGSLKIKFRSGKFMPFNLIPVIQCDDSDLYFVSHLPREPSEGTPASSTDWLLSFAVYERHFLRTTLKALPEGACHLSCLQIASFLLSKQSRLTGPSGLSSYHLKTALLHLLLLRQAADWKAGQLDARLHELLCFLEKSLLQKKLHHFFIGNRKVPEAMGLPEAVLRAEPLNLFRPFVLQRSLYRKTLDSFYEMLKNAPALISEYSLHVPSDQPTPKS

| Target | log2 fold change [1] | log2 fold change (filanesib) | log2 fold change (zotarolimus) | log2 fold change (idasanutlin) | log2 fold change (alisertib) | log2 fold change [2] | log2 fold change (gefitinib) | log2 fold change [3] | log2 fold change (lapatinib) | log2 fold change (pictilisib) | log2 fold change [4] | log2 fold change (crizotinib) | log2 fold change [5] | log2 fold change [6] | log2 fold change (duvelisib) | log2 fold change (gandotinib) | log2 fold change (tozasertib) | log2 fold change [7] | log2 fold change (doramapimod) | log2 fold change (ispinesib) |
| --- | --- | --- | --- | --- | --- | --- | --- | --- | --- | --- | --- | --- | --- | --- | --- | --- | --- | --- | --- | --- |
| MCL1 (UniProt Q07820) | -0.092 | 0.029 | 0.093 | 0.145 | -0.12 | -0.442 (active) | -0.18 | 0.055 | -0.249 | -0.026 | -0.079 | 0.043 | -0.158 | -0.006 | 0.052 | 0.042 | -0.056 | 0.01 | 0.109 | -0.441 |
| KIF3A (UniProt Q9Y496) | 0.219 | -0.091 | -0.004 | 0.056 | -0.027 | 0.137 | -0.129 | 0 | -0.063 | 0.146 | 0.049 | -0.239 | -0.01 | 0.143 | 0.048 | -0.024 | 0.009 | -0.029 | 0.003 | 0.044 |
| MDC1 (UniProt Q14676) | -0.055 | 0.223 | 0.005 | 0.283 | -0.028 | -0.01 | 0.032 | -0.045 | 0.077 | 0.08 | -0.053 | -0.109 | 0.041 | 0.107 | -0.057 | 0.423 | -0.154 | -0.031 | 0.178 | -0.217 |
| MAP3K7 (UniProt O43318) | 0.105 | 0.026 | -0.074 | -0.03 | 0.084 | 0.065 | 0.016 | -0.054 | -0.058 | 0.088 | 0.093 | -0.193 | -0.035 | 0.135 | 0.08 | -0.036 | -0.011 | 0.118 | -0.001 | -0.029 |
| MICU2 (UniProt Q8IYU8) | 0.067 | -0.089 | -0.142 | 0.022 | -0.067 | -0.21 | 0.038 | -0.031 | -0.031 | 0.005 | 0.014 | -0.173 | -0.026 | 0.108 | -0.045 | -0.062 | -0.036 | 0.035 | -0.009 | -0.213 |
| MFN1 (UniProt Q8IWA4) | 0.042 | -0.182 | 0.06 | 0.034 | 0.262 | -0.523 (active) | 0.017 | 0.03 | 0.002 | 0.024 | 0.031 | -0.026 | 0.027 | -0.063 | 0.037 | 0.025 | -0.063 | 0.039 | 0.02 | -0.207 |
| MAPKAPK2 (UniProt P49137) | 0.066 | -0.06 | -0.012 | -0.054 | -0.03 | 0.118 | 0.11 | 0.01 | -0.025 | 0.023 | -0.032 | -0.082 | 0.035 | -0.019 | 0.006 | -0.066 | -0.018 | 0.006 | 0.147 | -0.003 |
| IWS1 (UniProt Q96ST2) | 0.007 | -0.013 | -0.006 | -0.105 | -0.068 | 0.124 | -0.055 | 0.055 | -0.077 | -0.011 | 0.077 | 0.146 | 0.132 | 0.119 | 0.028 | 0.108 | 0.058 | 0.062 | -0.134 | 0.061 |
| MARK3 (UniProt P27448) | 0.008 | 0.054 | 0.062 | 0.091 | 0.05 | -0.219 | -0.002 | -0.063 | 0.022 | -0.033 | -0.042 | -0.394 (active) | -0.039 | 0.063 | -0.013 | -0.194 | -0.187 | 0.089 | 0.073 | -0.173 |
| ITPRIP (UniProt Q8IWB1) | -0.042 | -0.022 | -0.024 | 0.014 | 0.012 | -0.021 | 0.018 | -0.043 | -0.038 | 0.049 | -0.002 | 0.056 | 0.012 | -0.039 | 0.005 | -0.049 | 0.045 | 0.038 | 0.062 | -0.037 |
| IPO13 (UniProt O94829) | -0.017 | -0.144 | -0.039 | -0.038 | 0.021 | -0.024 | -0.047 | 0.008 | 0.038 | 0.109 | -0.042 | -0.134 | 0.016 | -0.028 | 0.04 | -0.234 | 0.001 | 0.01 | 0.023 | -0.13 |
| MIA2 (UniProt Q96PC5) | -0.017 | 0.121 | 0.037 | -0.017 | 0.069 | 0.027 | 0.034 | -0.109 | 0.029 | -0.019 | 0.001 | 0.015 | 0.006 | -0.059 | -0.077 | -0.034 | 0.09 | 0.044 | -0.01 | 0.011 |
